Experimental findings from the antibiotic and cytotoxicity screens of Wong et al. (2023) are described below.

Each structure is given as a SMILES string. Among all 39,000 compounds or so, about 3,300 (8.5%) were called active. The sample holds actives, similar compounds and a random draw of the others, so the mix is not that of the screen.

This experiment relates to HepG2. In words: cytotoxicity call (relative viability < 0.9). The note with it: 10 µM.
Take `C[C@H](CO)N1C[C@H](C)[C@@H](CN(C)S(=O)(=O)c2ccc(Cl)cc2)Oc2ccc(NC(=O)Nc3cccc4ccccc34)cc2CC1=O`: the cytotoxicity call was “inactive”.
Regarding `C[C@H](CO)N1C[C@H](C)[C@@H](CN(C)Cc2ccc(Oc3ccccc3)cc2)Oc2ccc(NC(=O)Cc3ccccc3)cc2CC1=O`, the cytotoxicity call is “inactive”.
Take `C[C@@H]1CCCCO[C@H](CN(C)C(=O)CCC(F)(F)F)[C@H](C)CN([C@@H](C)CO)C(=O)c2cc(NC(=O)CCCCCC(=O)Nc3ccccc3N)ccc2O1`: the cytotoxicity call is “inactive”.
With `CNC(=O)Nc1ccc(-c2nc(N3C[C@H]4CC[C@@H](C3)O4)c3cnn(C4CCC5(CC4)OCCO5)c3n2)cc1`, the cytotoxicity call is “inactive”.
The result for `C[C@H]1CN([C@@H](C)CO)C(=O)c2cc(NC(=O)Nc3ccc(C(F)(F)F)cc3)ccc2O[C@@H]1CN(C)C(=O)Nc1ccc(F)cc1` reads “inactive”; that for `C[C@H]1CN([C@@H](C)CO)C(=O)c2cccc(NS(=O)(=O)c3cccs3)c2O[C@H]1CN(C)S(=O)(=O)c1cn(C)cn1`, “inactive”; that for `COCCNC(=O)C[C@@H]1CC[C@H]2[C@@H](COC[C@H](O)CN2C(=O)Nc2ccc3c(c2)OCO3)O1`, “inactive”.
`C[C@H](CO)N1C[C@H](C)[C@H](CN(C)Cc2ccccc2)OCCCC[C@H](C)Oc2ccc(NS(=O)(=O)c3ccc(F)cc3)cc2C1=O`: the cytotoxicity call was “inactive”.
Take `COc1ccc(S(=O)(=O)N(C)C[C@@H]2OCCCC[C@@H](C)Oc3ccc(NS(=O)(=O)c4cn(C)cn4)cc3C(=O)N([C@H](C)CO)C[C@@H]2C)cc1`: the cytotoxicity call was “inactive”.
For the molecule `COC(=O)[C@H]1C[C@@]2(C(=O)O)C[C@](C(=O)O)(C[C@@H](C(=O)OC)C2=O)C1=O`, the cytotoxicity call is “inactive”.
The result for `CC1(C)OC2CC3C4CC(F)C5=CC(=O)C=CC5(C)C4(F)C(O)CC3(C)C2(C(=O)CO)O1` (centres undefined) reads “inactive”.
For the molecule `C=C1CC[C@@H]2C(C)(C)CCC[C@@]2(C)[C@@H]1CC/C(C)=C/C(=O)OC`, the cytotoxicity call was “inactive”.
The result for `CC(C)NC(=O)NCC[C@H]1CC[C@H](NC(=O)CN(C)C)[C@H](CO)O1` reads “inactive”; that for `CCCNC(=O)N1C[C@H](O)COC[C@H]2O[C@H](CC(=O)NCCCN3CCOCC3)CC[C@@H]21`, “active”.
In the case of `C[C@@H]1CN([C@@H](C)CO)C(=O)Cc2cc(NC(=O)Cc3ccccc3)ccc2O[C@H]1CN(C)Cc1ccc(C(F)(F)F)cc1`, the cytotoxicity call was “inactive”.
The result for `C[C@@H]1CN([C@@H](C)CO)C(=O)c2cc(NC(=O)CCCCCC(=O)Nc3ccccc3N)ccc2O[C@@H]1CN(C)C(=O)Nc1ccc(C(F)(F)F)cc1` reads “inactive”; that for `Cc1cccc(S(=O)(=O)N2C[C@@H](O)COC[C@@H]3O[C@H](CC(=O)N4CCN(C)CC4)CC[C@H]32)c1`, “inactive”.
For the molecule `CCNC(=O)C[C@H]1CC[C@@H](NC(=O)C2CC2)[C@@H](CO)O1`, the cytotoxicity call was “inactive”.
As for `CCC(=O)N[C@@H]1CC[C@@H](CC(=O)OC)O[C@@H]1CO`, the cytotoxicity call was “inactive”.
The result for `COC12C(COC(N)=O)C3=C(C(=O)C(C)=C(N)C3=O)N1CC1NC12` (centres undefined) reads “active”.
The result for `COc1ccccc1C(=O)Nc1ccc2c(c1)C(=O)N(C)[C@H]1CC[C@@H](CC(=O)NCCc3ccncc3)O[C@@H]1CO2` reads “inactive”.
The result for `O=C(C[C@H]1CC[C@@H]2NC[C@H](O)COC[C@H]2O1)NCCN1CCCCC1` reads “inactive”; that for `COc1ccc(NC(=O)Nc2ccc3c(c2)C(=O)N([C@@H](C)CO)C[C@@H](C)[C@H](CN(C)S(=O)(=O)c2ccc(OC)cc2)OCCCC[C@H](C)O3)cc1`, “inactive”; that for `CO[C@@H]1CN(C)C(=O)c2ccc(NS(=O)(=O)c3cn(C)cn3)cc2OC[C@@H](C)N(Cc2cccc(F)c2)C[C@@H]1C`, “inactive”.
For the molecule `O=C(C[C@@H]1CC[C@H]2[C@@H](COC[C@@H](O)CN2S(=O)(=O)c2ccc(Cl)cc2)O1)N[C@H]1CCN(Cc2ccccc2)C1`, the cytotoxicity call is “inactive”.
The result for `COC1=C(OC)C(=O)C(C/C=C(\C)CC/C=C(\C)CC/C=C(\C)CC/C=C(\C)CC/C=C(\C)CC/C=C(\C)CC/C=C(\C)CC/C=C(\C)CC/C=C(\C)CCC=C(C)C)=C(C)C1=O` reads “inactive”; that for `CN(C)CC(=O)N[C@@H]1C=C[C@@H](CC(=O)NCCN2CCCCC2)O[C@H]1CO`, “inactive”; that for `CC[C@H]1OC(=O)[C@H](C)[C@@H](O[C@H]2C[C@@](C)(OC)[C@@H](O)[C@H](C)O2)[C@H](C)[C@@H](O[C@@H]2O[C@H](C)C[C@H](N(C)C)[C@H]2O)[C@](C)(O)C[C@@H](C)C(=O)[C@H](C)[C@@H](O)[C@]1(C)O`, “active”.
Turning to `C=CCN1C(=O)[C@@]2(O[C@H](CCOC(=O)NCCCCCC(=O)NO)[C@@H]([Si](C)(C)c3ccc(OC)cc3)[C@@H]2C)c2cc(I)ccc21`, the cytotoxicity call was “inactive”.
